# Inconclusive results are not listed. Activity calls are given as the source filed them.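 Rule for the calls, unless noted: active = differentiation response of at least 50%, scaled between solvent and reference control, from cells with both markers; inactive = the rest.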
# What was measured:
# [1] = yeast TOR pathway RPL19A-GFP modulators, primary screen, cell-based, S. cerevisiae, multiplex flow cytometry (AID 1862; in the data active = percent of DMSO control GFP below about 86%;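 note: lower values mimic rapamycin by blocking the RPL19A rise seen in DMSO cells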); settings: S. cerevisiae RPL19A-GFP strain, flow cytometry fluorescence, 3 h; at 10 µM; stronger effect = lower value
# [2] = modulators of MEP2-GFP levels in yeast, primary screen, S. cerevisiae, multiplex flow cytometry (AID 1867;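 active = GFP response, as percent of the DMSO control, above the screen-wide mean plus 3 SD, about 139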;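 note: median GFP channel fluorescence of barcode-gated MEP2-GFP cells measured by flow cytometry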); settings: S. cerevisiae MEP2-GFP strain, 3 h, at 10 µM, stronger effect = higher value, 100% means same as DMSO wells
# [3] = modulators of CIT2-GFP expression in yeast, primary screen, S. cerevisiae, GFP fusion, multiplex flow cytometry (AID 1870;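 active = percent response above a set limit, the screen-wide mean plus 3 SD, cut at about 130% in these data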;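 note: barcoded CIT2-GFP strain pooled with four other GFP strains with rapamycin as positive control; median GFP fluorescence per well over plate mean of DMSO wells so 100% = DMSO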); settings: 3 h, at 10 µM, stronger effect = higher value
# [4] = modulators of LAP4-GFP expression in yeast, primary screen, S. cerevisiae, multiplex flow cytometry (AID 1873;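 active = GFP signal, as percent of the solvent control, above the screen mean plus 3 SD, about 149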); settings: 3 h, at 10 µM, stronger effect = higher value
# [5] = modulators of AGP1-GFP expression in yeast TOR pathway, primary screen, cell-based, multiplex flow cytometry, S. cerevisiae (AID 1887;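 active = GFP signal above the screen-wide mean plus 3 SD, that is over about 124.5% of the solvent control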;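 note: AGP1-GFP fusion strain of S. cerevisiae within a five-strain barcoded multiplex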); settings: 3 h, at 10 µM, stronger effect = higher value
# [6] = inhibitors of CD8+ T cell-vesicle binding, pilot screen, LFA-1/ICAM-1 modulator project, MLPCN validation set, flow cytometry (AID 2523;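 active = response below a set limit, under 55% cells CD8-positive and vesicle-bound, and CD8 cells' 90th-percentile brightness under 279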;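 for vesicle binding response: mean PE anti-B7-1 fluorescence of CD8+ cells relative to row control; 100% = QL9-loaded vesicles with DMSO vehicle in the same plate row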); settings: 2C mouse CD8+ T cells, at 7 µM, stronger effect = lower value; double positive events: measured here: CD8+/vesicle+ event percentage
# [7] = target: Integrin beta-1 (Homo sapiens) + Integrin alpha-4 (Homo sapiens) (UniProt P13612+P05556); assay: inhibition of HUTS-21 binding to VLA-4, pilot screen, VLA-4 allosteric modulator project, U937 cells, HUTS-21 mAb, flow cytometry, validation set (AID 2674;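 active = inhibition above 50%, about 3 SD of the validation set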;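 note: antibody binding induced by the VLA-4 ligand LDV present at three times its Kd; 0% = LDV ligand with antibody and no compound and 100% = antibody without LDV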); settings: HUTS-21 LIBS mAb binding, at 6.7 µM, stronger effect = higher value, binding induced by LDV ligand
# Sequence of Integrin beta-1 (Homo sapiens) + Integrin alpha-4 (Homo sapiens) (P05556 whole entry, looked up): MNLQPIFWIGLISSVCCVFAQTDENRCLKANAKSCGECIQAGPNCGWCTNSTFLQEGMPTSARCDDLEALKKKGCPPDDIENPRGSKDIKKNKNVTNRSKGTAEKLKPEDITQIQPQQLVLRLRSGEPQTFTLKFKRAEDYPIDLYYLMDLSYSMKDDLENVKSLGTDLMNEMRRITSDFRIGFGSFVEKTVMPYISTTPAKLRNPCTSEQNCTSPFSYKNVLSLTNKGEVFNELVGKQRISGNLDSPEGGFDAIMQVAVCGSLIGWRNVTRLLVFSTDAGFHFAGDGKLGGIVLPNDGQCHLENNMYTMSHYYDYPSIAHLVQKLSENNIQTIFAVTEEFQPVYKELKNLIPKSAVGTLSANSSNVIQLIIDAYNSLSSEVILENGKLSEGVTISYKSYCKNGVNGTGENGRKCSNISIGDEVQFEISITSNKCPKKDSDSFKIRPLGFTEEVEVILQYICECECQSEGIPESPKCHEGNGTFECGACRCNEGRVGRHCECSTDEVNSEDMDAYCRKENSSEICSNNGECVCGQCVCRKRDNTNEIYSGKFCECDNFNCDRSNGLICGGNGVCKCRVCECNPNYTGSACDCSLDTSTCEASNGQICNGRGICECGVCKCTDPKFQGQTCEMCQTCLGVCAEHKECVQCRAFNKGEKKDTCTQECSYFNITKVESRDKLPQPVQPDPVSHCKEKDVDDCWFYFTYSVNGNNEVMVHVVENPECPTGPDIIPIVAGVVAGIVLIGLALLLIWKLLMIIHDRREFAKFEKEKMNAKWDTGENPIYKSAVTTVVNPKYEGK
# Sequence of Integrin beta-1 (Homo sapiens) + Integrin alpha-4 (Homo sapiens) (P13612 whole entry, looked up): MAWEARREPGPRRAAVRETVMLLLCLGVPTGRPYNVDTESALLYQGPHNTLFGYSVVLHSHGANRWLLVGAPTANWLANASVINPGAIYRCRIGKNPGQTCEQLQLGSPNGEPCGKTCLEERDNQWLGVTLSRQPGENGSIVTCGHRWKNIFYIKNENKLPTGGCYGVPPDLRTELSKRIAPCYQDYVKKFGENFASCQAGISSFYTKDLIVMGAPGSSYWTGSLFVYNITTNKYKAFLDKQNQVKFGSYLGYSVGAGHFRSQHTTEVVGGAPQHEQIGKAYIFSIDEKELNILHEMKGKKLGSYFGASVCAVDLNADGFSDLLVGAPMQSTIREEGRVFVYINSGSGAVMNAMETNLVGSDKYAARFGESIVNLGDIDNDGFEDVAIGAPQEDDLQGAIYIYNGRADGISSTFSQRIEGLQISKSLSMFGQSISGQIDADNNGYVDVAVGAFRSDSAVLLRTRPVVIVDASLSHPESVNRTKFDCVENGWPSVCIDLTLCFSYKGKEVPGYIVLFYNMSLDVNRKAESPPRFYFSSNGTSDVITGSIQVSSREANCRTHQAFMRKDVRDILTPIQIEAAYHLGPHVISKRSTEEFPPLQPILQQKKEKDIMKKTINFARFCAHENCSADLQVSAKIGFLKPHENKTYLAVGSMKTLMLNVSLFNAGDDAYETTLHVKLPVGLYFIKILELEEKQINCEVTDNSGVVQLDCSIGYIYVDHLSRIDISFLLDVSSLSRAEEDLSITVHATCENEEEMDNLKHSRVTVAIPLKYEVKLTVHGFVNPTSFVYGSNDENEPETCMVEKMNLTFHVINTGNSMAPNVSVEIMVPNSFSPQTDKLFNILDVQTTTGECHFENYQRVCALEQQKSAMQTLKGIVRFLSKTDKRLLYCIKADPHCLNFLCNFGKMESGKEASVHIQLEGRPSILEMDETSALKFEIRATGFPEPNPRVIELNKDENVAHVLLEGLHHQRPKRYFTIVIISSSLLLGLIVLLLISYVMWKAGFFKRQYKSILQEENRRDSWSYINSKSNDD
# [8] = superoxide lowering in aged yeast cells, pilot screen, validation compound set (AID 2706;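 active = superoxide response below 65% of plate, a cut near 3 SD across the whole screen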;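 note: yeast exposed to compound for one week at 30 degrees C before staining; 100% = mean of all compound wells on the same plate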); settings: S. cerevisiae aging, superoxide DHE fluorescence; at 10 µM; stronger effect = lower value
# [9] = target: Beta-adrenergic receptor kinase 1 (Homo sapiens) (UniProt P25098); assay: GRK2 binders displacing RNA aptamer, biochemical, validation, human GRK2, bead flow cytometry (AID 488806;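 active = aptamer binding inhibition above 30%, about 3 SD of noise from non-fluorescent compounds; inactive = inhibition at or below 30%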); settings: bead-bound GRK2, FAM-aptamer displacement, at 10 µM, stronger effect = higher value
# Sequence of Beta-adrenergic receptor kinase 1 (Homo sapiens) (P25098 whole entry, looked up): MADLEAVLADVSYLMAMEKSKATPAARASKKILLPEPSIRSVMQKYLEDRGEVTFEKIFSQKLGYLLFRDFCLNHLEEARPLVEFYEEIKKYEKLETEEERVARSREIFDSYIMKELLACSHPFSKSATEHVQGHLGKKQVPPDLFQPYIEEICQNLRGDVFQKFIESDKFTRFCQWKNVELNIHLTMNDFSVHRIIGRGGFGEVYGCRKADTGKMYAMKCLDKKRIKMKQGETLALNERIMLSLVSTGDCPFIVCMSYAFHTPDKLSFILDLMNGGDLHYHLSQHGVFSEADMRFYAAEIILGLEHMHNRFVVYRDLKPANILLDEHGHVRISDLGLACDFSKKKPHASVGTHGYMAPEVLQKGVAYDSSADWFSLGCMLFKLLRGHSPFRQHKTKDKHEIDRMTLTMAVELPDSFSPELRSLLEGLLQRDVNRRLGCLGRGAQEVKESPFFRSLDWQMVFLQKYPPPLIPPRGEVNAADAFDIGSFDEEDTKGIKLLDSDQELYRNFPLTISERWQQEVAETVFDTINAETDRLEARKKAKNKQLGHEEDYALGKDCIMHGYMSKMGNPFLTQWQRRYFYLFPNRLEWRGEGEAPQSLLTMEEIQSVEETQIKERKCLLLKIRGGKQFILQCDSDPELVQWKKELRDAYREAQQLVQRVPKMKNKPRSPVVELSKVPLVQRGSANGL
# [10] = target: Beta-2 adrenergic receptor (Homo sapiens) (UniProt P07550); assay: beta2AR agonists driving receptor internalization, pilot screen, cell-based, FAP fluorogen, flow cytometry, validation set (AID 504459;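 active = percent response above 42, roughly 3 SD of non-fluorescent test compounds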;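 note: agonist-driven loss of surface beta2AR via internalization measured by FAP dye flow cytometry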); settings: Am2.2-beta2AR cells, FAP surface receptor flow cytometry; at 10 µM; stronger effect = higher value
# Sequence of Beta-2 adrenergic receptor (Homo sapiens) (P07550 whole entry, looked up): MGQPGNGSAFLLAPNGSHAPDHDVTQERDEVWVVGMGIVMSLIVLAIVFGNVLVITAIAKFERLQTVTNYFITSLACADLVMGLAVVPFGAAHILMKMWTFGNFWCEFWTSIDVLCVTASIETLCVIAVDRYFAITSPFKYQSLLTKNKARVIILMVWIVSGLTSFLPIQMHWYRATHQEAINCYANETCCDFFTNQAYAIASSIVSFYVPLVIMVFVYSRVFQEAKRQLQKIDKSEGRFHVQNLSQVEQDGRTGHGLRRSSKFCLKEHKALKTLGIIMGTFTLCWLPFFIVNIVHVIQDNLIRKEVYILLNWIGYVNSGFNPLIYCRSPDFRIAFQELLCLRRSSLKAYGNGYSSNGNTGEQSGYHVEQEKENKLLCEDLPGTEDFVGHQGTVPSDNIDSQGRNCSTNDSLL
# [11] = target: AP-2 complex subunit beta (Homo sapiens) (UniProt P63010); assay: inhibitors of arrestin peptide binding to AP2, pilot screen, biochemical, validation set, GST-AP2 beads, flow cytometry (AID 504541;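 active = inhibition above 54%, about 3 SD of non-fluorescent compounds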;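 note: AP2 carries R879A mutation and is captured from E. coli lysate; bead-bound FITC arrestin peptide fluorescence measuring arrestin peptide binding to AP2; 0% = DMSO wells and 100% = excess unlabeled arrestin peptide control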); settings: FITC arrestin peptide, at 10 µM, stronger effect = higher value, AP2 beta2 appendage fragment, R879A mutant
# Sequence of AP-2 complex subunit beta (Homo sapiens) (P63010 whole entry, looked up, the tested form may be a part, one chain of several): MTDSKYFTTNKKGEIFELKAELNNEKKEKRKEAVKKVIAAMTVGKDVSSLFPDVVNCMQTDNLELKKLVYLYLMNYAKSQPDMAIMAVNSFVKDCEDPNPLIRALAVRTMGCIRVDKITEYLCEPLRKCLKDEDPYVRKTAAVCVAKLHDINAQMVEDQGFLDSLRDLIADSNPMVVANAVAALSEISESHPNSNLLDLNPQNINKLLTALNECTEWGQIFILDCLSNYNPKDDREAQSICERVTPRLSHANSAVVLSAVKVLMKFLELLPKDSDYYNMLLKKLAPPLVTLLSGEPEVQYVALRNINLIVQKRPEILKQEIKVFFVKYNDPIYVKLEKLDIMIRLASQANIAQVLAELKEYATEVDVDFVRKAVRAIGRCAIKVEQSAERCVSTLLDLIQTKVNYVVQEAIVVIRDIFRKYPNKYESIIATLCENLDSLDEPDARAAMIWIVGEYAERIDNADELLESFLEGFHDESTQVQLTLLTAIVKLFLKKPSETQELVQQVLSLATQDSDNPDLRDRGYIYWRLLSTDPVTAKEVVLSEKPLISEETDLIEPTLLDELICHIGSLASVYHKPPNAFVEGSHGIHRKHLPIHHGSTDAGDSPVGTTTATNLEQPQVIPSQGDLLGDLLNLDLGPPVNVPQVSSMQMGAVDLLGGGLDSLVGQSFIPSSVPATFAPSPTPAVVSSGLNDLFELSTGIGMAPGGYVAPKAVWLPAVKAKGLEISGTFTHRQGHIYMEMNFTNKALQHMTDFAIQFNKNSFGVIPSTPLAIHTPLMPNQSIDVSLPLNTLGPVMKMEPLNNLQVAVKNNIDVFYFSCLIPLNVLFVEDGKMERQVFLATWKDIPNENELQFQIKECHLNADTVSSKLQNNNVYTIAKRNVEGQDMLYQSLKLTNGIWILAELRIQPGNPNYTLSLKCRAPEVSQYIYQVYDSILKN
# [12] = yeast V-ATPase proton transport modulators, S. cerevisiae, pHLuorin, HTS validation (AID 504600; in the data active = response above about 15%;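 note: plate controls were DMSO for no effect and reference compound for full effect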); settings: S. cerevisiae pHLuorin cytosolic pH, at 10 µM, stronger effect = higher value
# [13] = test system: anti-desmoglein-3 scFv antibody binding to human DSG3; assay: inhibitors of anti-DSG3 scFv binding to DSG3, pilot screen, biochemical, validation compound set, bead-based, flow cytometry (AID 588368;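 active = binding below the plate cutoff, the plate median minus 3 SD, with a reading above zero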;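 note: signal is the median channel fluorescence of bead-bound GFP antibody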); settings: Protein G beads, DSG3-Fc, scFv-GFP binding, at 10 µM, stronger effect = lower value
# [14] = inhibitors of fungal efflux pumps CDR1, CDR2, MDR1, pilot screen, validation compound set, multiplex, phenotypic (AID 588506;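 active = efflux inhibition above 0.42, the validation set average plus 4 SD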;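 note: Nile Red retained in cells so higher fluorescence means more efflux inhibition; 0 = negative control wells and 1 = enniatin B 25 µM full block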); settings: S. cerevisiae pump-expressing triplex, Nile Red efflux flow cytometry; at 10 µM; stronger effect = higher value; the pumps come from Candida albicans
# [15] = target: ATP-binding cassette sub-family B member 6 (Homo sapiens) (UniProt Q9NP58); assay: ABCB6 transporter inhibitors, pilot screen, K562-ABCB6 cells, flow cytometry, validation set (AID 588550;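 active = inhibition above the screen-wide mean plus 3 SD, about 51%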;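 note: 0% = DMSO wells and 100% = benzethonium chloride 70 µM positive control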); settings: K562-ABCB6 porphyrin accumulation, 1 h, at 10 µM, stronger effect = higher value
# Sequence of ATP-binding cassette sub-family B member 6 (Homo sapiens) (Q9NP58 whole entry, looked up): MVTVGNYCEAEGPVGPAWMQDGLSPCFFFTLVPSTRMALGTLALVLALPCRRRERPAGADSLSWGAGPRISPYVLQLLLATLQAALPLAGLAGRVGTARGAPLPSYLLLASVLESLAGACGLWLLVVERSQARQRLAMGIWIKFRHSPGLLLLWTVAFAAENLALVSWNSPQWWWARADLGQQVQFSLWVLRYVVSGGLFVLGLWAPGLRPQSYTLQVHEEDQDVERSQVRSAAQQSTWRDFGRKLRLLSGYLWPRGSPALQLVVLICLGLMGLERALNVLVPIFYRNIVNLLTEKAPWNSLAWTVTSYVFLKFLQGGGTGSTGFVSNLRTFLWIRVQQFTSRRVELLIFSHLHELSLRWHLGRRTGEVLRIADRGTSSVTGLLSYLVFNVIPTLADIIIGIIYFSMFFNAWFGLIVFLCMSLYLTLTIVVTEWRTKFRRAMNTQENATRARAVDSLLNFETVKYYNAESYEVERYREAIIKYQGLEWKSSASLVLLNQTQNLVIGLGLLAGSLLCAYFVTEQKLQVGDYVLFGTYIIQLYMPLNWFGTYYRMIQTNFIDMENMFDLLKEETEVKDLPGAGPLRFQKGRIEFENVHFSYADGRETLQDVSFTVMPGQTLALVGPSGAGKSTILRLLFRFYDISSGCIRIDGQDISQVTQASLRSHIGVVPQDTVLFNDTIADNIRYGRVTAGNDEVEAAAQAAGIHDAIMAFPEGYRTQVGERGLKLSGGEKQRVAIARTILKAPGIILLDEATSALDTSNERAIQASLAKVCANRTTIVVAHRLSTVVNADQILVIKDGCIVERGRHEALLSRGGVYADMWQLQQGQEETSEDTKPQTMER
# [16] = promoters of myeloid differentiation in arrested cells, primary screen, cell-based, GFP/MAC1 double positive, flow cytometry, validation set (AID 588685); settings: ER-HoxA9 marrow cells, stronger effect = higher value, normalized: vehicle 0, fulvestrant 100;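 note: compound exposure lasts four days before antibody staining and flow analysis; 0% = DMSO wells and 100% = 5 µM fulvestrant positive control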
Structure (SMILES),percent of DMSO control GFP [1],GFP response vs DMSO [2],percent response of DMSO control [3],GFP response vs DMSO [4],"GFP response, % of DMSO [5]",double positive events [6] [%],vesicle binding response [6],inhibition [7],superoxide response (% of plate) [8],aptamer binding inhibition [9],response [10],inhibition [11],response [12],binding (% of control) [13],efflux inhibition (fraction of control) [14],inhibition [15],differentiation response [16]
COC1CCN(Cc2cn(Cc3ccccc3)nc2-c2cc3ccccc3o2)CC1,105% (inactive),93% (inactive),102% (inactive),89.4% (inactive),98.9% (inactive),61.8,243% (inactive),22.4% (inactive),104% (inactive),0% (inactive),8.96% (inactive),9.94% (inactive),-0.82% (inactive),105% (inactive),-0.14 (inactive),12% (inactive),-9.53% (inactive)
COc1ccc(N2C(=O)[C@@H]3[C@H](C2=O)[C@H]2c4ccccc4C=CN2[C@@H]3C(C)=O)cc1,101% (inactive),104% (inactive),96.5% (inactive),112% (inactive),96.8% (inactive),64.6,176% (inactive),-27.9% (inactive),98.7% (inactive),2% (inactive),-19.3% (inactive),-12.3% (inactive),-3.65% (inactive),107% (inactive),-0.26 (inactive),-6% (inactive),-3.11% (inactive)
COC(=O)c1ccc(NC(=O)c2ccccc2SC)cc1,97.8% (inactive),104% (inactive),102% (inactive),106% (inactive),91.8% (inactive),58.4,132% (inactive),1.62% (inactive),109% (inactive),2% (inactive),1.63% (inactive),18.8% (inactive),-1.67% (inactive),99% (inactive),-0.26 (inactive),1% (inactive),5.13% (inactive)
O=C(CN1CCN(Cc2ccccc2)CC1)N1CCCc2c1c(=O)oc1ccc(O)cc21,93.3% (inactive),127% (inactive),108% (inactive),77.6% (inactive),84.3% (inactive),53,202% (inactive),-11% (inactive),107% (inactive),-3% (inactive),-14.1% (inactive),9.01% (inactive),-1.88% (inactive),109% (inactive),-0.31 (inactive),3% (inactive),8.19% (inactive)
O=C(COc1cc(O)c2c(=O)c3ccccc3oc2c1)OCc1ccccc1,101% (inactive),104% (inactive),109% (inactive),85.5% (inactive),97.6% (inactive),61,152% (inactive),-3.57% (inactive),101% (inactive),-2% (inactive),-4.65% (inactive),-5.28% (inactive),4.03% (inactive),93.3% (inactive),-0.01 (inactive),0% (inactive),12.9% (inactive)
COc1cc2c(cc1OC)CN(Cc1ccc(C)s1)CC2,102% (inactive),106% (inactive),105% (inactive),88.1% (inactive),98% (inactive),64.1,349% (inactive),-13.9% (inactive),103% (inactive),4% (inactive),-7.1% (inactive),14.8% (inactive),-3% (inactive),101% (inactive),0.05 (inactive),4% (inactive),2.2% (inactive)
